In the library only some 3.4% were active in any assay of this set; here they are far more common.
esBAF inh – Bmi1 luciferase reporter increase in mESCs, primary screen, esBAF inhibitor project, mouse ES cells, Bmi1 luciferase knock-in, single point | 24 h; 100% = twice the neutral-well signal | reporter increase, % at 12.5 µM | hit rate 2% among 350,000; in the data active = activation above about 40%;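 also: 0% = median of the plate's neutral control wells and 100% = double that signal; a rise in the Bmi1 reporter signal indicates esBAF inhibition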
miR122 inh – miR-122 Renilla sensor signal increase in Huh7, primary screen, miR-122 inhibitor project, cell-based, single point, plate reader; AID 602342, 2012; hit rate 0.3% among 340,000; activation (reporter increase), % at 12.5 µM; Huh7 miR-122 Renilla luciferase sensor, 48 h; neutral wells = 0, positive control = 100;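 active = mean replicate activation score at least 90 and every replicate individually at or above 90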;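 also: higher luciferase means less miR-122 activity so hits act as miR-122 inhibitors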
Wnt bcat act – Wnt/beta-catenin pathway activators, primary screen, cell-based, plate reader, single point; Wnt/beta-catenin reporter cell assay, activator; activation, % at 9.35 µM; hit rate 1.2% among 300,000; AID 743398, 2014; in the data active = activation above about 30%, passing the limit was not always enough;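 also: 0% = neutral control wells and 100% = positive control wells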
MITF TRPM1 HTS – activators of MITF-driven TRPM1 promoter reporter, primary screen, cell-based, SK-MEL-5, luciferase, single point. SK-MEL-5 TRPM1-promoter luciferase, 24 h; % of positive control, neutral wells = 0. activation, % at 12.5 µM. hit rate 0.75% among 300,000;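 active = mean activation of at least 80% with every replicate also reaching 80%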;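 also: 0% = neutral control wells and 100% = parthenolide positive control wells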
Env fusion inh – inhibitors of HIV-1 Env-driven cell-cell fusion, primary screen, HeLa-JRFL effector, CEM21 target cells, luciferase. inhibition, % at 12.3 µM. hit rate 1.1% among 360,000. AID 651610, 2012;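 active = mean replicate inhibition score of at least 50 and every replicate individually at or above 50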;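 also: 0% = plate neutral controls and 100% = maraviroc near 300 nM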
Active calls of the source: *; i = inactive; ? = inconclusive; / = not tested or not shown; [ ] = another dose, or the depositor's remark.

SMILES	esBAF inh	miR122 inh	Wnt bcat act	MITF TRPM1 HTS	Env fusion inh
COc1ccccc1NC(=S)NCC1CCCCC1	-4.1	181.6*	-3.5	6.6	3.7
O=C(C[C@@H]1C=C[C@@H](NC(=O)C2CC2)[C@H](CO)O1)NC1CCC1	0.8	0.0[16.7 µM]	/	/	-4.7[16.7 µM]
Cc1csc(=O)n1CC(=O)OCc1cccc2ccccc12	57.9*	8.8	25.3	/	-21.8
O=S(=O)(Nc1cccc(-c2ccc(N3CCCCCC3)nn2)c1)c1ccc(C(F)(F)F)cc1	55.7*	5.8	-0.9	51.4	-25.5
Cc1ccc(N2C(=O)CC(c3ccsc3)C3=C2CC(C)(C)CC3=O)cc1 (configuration not stated)	9.0	50.0	0.9	/	107.5*
Cc1ccc(-c2nc(CS(=O)(=O)CC(=O)NCCCN(Cc3ccccc3)C(C)C)c(C)o2)cc1	-1.5	-12.4	-0.6	-12.8	-0.9
COCC(=O)Nc1ccc2c(c1)[C@H]1C[C@@H](CC(=O)NCc3cccc(F)c3)O[C@H](CO)[C@H]1O2	3.2	2.1[16.7 µM]	/	/	3.8[16.7 µM]
CC(C)c1ccc(CNc2ccc(N3CCOCC3)cc2)cc1	6.4	3.0	-3.6	-6.8	-10.5
O=[N+]([O-])c1ccc(-c2nc(C(Cl)Cl)c3ccccc3n2)cc1	/	-17.1	-2.2	/	73.6*
O=C(Nc1ccc2c(c1)OCCO2)C1CCCN(S(=O)(=O)c2cccs2)C1 (configuration not stated)	48.2*	-3.2	/	-8.0	/
CCCNC(=O)N1C[C@H]2[C@@H](c3ccccc31)[C@H](CO)N2Cc1cc(F)ccc1F	-4.8	29.5[16.7 µM]	/	/	/
O=C(c1ccc(-c2ccc([N+](=O)[O-])cc2Cl)o1)N1CCOCC1	/	/	1.5	-8.1	6.6
O=C(O)c1ccc(N/N=C/c2ccnc3ccccc23)cc1	/	0.9	0.9	79.6	-31.3
Cc1ccccc1-c1ccc([C@@H]2[C@H]3CN(S(C)(=O)=O)CCCCN3[C@H]2CO)cc1	-0.2	18.5[16.7 µM]	/	/	/
CCNC(=O)[C@@H]1[C@@H](CO)[C@@H]2Cn3c(ccc(-c4cccc(OC)c4)c3=O)[C@@H]2N1C(=O)NC(C)C	-8.0	-1.8[16.7 µM]	/	/	/
O=C(Nc1cccc2ccccc12)c1ccc(OC(=S)N2CCOCC2)cc1	44.7*	3.9	15.3	41.7	24.7
CC(C)NC(=O)N(C)C[C@@H]1OCCCC[C@H](C)Oc2ccc(NS(=O)(=O)c3cn(C)cn3)cc2C(=O)N([C@H](C)CO)C[C@@H]1C	-3.4	0.4[16.7 µM]	/	/	-59.6[16.7 µM]
Cc1cc(C)c(C)c(S(=O)(=O)Nc2ccc(C(=O)N3CCCC3)cc2)c1C	5.4	135.1*	-2.7	-6.7	5.6
COc1ccc(C2N(S(=O)(=O)c3ccc(C)cc3)CCN2S(=O)(=O)c2ccc(C)cc2)cc1	-7.3	3.6	/	/	104.8*
Clc1ccccc1CN1CCN(/N=C/C=C\c2ccco2)CC1	/	-4.1	4.1	24.6	7.7
COc1ccccc1N1C(=O)C(Cl)=C(Nc2ccccc2O)C1=O	/	/	6.4	6.8	-33.6
CCN1[C@@H]2Cn3c(ccc(-c4ccncc4)c3=O)[C@H]1[C@@H](C(=O)NCc1ccccc1)[C@@H]2CO	-11.0	4.5[16.7 µM]	/	/	/
O=C(NCC(F)(F)F)[C@@H]1[C@@H](CO)[C@@H]2Cn3c(cccc3=O)[C@@H]2N1C(=O)C1CCC1	1.5	-3.8[16.7 µM]	/	/	/
O=[N+]([O-])c1ccc(Cl)c(S(=O)(=O)Nc2cccc(-c3ccc(N4CCOCC4)nn3)c2)c1	31.6	-4.9	9.5	86.4*	/
O=c1c2ccccc2oc2ccc(NCCCn3ccnc3)cc12	-58.6	-4.2	34.5*	42.6	-51.3
CCCN(C)C[C@@H]1Oc2cc(C#Cc3ccncc3)ccc2S(=O)(=O)N([C@H](C)CO)C[C@@H]1C	3.1	/	/	/	-12.3[16.7 µM]
Fc1ccccc1-c1nc2ccccc2[nH]1	/	/	55.9*	84.9*	-41.8
O=C(NCCc1cccs1)c1cccs1	61.0*	-6.5	10.6	?	-2.2
Cc1cc2ccccc2nc1-c1ccccc1F	/	/	2.1	14.9	-11.7
CC=Cc1ccc2n(c1=O)C[C@@H]1[C@@H](CO)[C@H](C(=O)N3CCc4ccccc4C3)[C@H]2N1Cc1cocn1 (mixture of isomers)	1.9	2.0[16.7 µM]	/	/	/

Bioassay records deposited in PubChem by Broad Institute.
